From PubChem BioAssay (EPA / NIEHS) come the findings set out here.

More than one record can exist for a structure, and the calls need not agree. The source made the active and inactive calls. Rule for the calls: active = hit-call score of the fitted dose curve at least 0.9, where 1 is the maximum; inactive = score below 0.9.

Read-out in test [1]: Monokine induced gamma interferon (MIG), CXCL9 (gene 4283)
Description: BSK_hDFCGF_MIG: BioMAP Diversity Plus: hDFCGF Assay for Monokine induced gamma interferon (MIG) Biomarker Activity (AID 2283063). The note with it: primary human foreskin fibroblasts; actives raise or lower the signal. An outline of the steps:
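ELISA read-out of MIG from primary human dermal fibroblasts 24 h post-dosing. Gain or loss of signal fitted bidirectionally, DMSO as baseline.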

Read-out in test [2]: Matrix Metallopeptidase 1 (MMP1), MMP1 (gene 4312)
Description: BSK_hDFCGF_MMP1: BioMAP Diversity Plus: hDFCGF Assay for Matrix Metallopeptidase 1 (MMP1) Biomarker Activity (AID 2283064). The note with it: primary human foreskin fibroblasts; actives raise or lower the signal. An outline of the steps: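 MMP1 levels quantified by ELISA 24 h after dosing human dermal fibroblast cultures, with parallel SRB total-protein staining for overt cytotoxicity. Data fitted in both directions against DMSO baseline.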

Read-out in test [3]: Vascular cell adhesion molecule 1 (VCAM1), VCAM1 (gene 7412)
Description: BSK_hDFCGF_VCAM1: BioMAP Diversity Plus: hDFCGF Assay for Vascular cell adhesion molecule 1 (VCAM1) Biomarker Activity (AID 2283065).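 For AC50: VCAM-1 protein level quantified by ELISA after 24 h chemical exposure.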 The note with it: primary human foreskin fibroblasts; actives raise or lower the signal. An outline of the steps: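 Primary human foreskin fibroblasts (hDFCGF system) were dosed with chemical and VCAM-1 was measured by ELISA 24 h later. Bidirectional curve fitting used DMSO as negative control and activity baseline.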

Read-out in test [4]: Plasminogen activator inhibitor-1 (PAI1), SERPINE1 (gene 5054)
The test is described as follows: BSK_hDFCGF_PAI1: BioMAP Diversity Plus: hDFCGF Assay for Plasminogen activator inhibitor-1 (PAI1) Biomarker Activity (AID 2283066). The note with it: primary human foreskin fibroblasts; actives raise or lower the signal. The method in brief:
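PAI-1 levels in human dermal foreskin fibroblasts were quantified by ELISA 24 h after dosing, with gain or loss analysed against DMSO. Overt cytotoxicity was checked by sulforhodamine B total-protein staining in parallel cultures.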

Read-out in test [5]: Intercellular Adhesion Molecule 1 (ICAM1), ICAM1 (gene 3383)
Description: BSK_KF3CT_ICAM1: BioMAP Diversity Plus: KF3CT Assay for Intercellular Adhesion Molecule 1 (ICAM1) Biomarker Activity (AID 2283067). The note with it: primary human keratinocytes with fibroblasts; actives raise or lower the signal. The method in brief:
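Human keratinocyte plus foreskin fibroblast primary co-culture was exposed to chemical for 24 h. ICAM-1 was then quantified by ELISA, and the data were fit bidirectionally against DMSO as the negative control and baseline.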

Read-out in test [6]: Interferon-gamma inducible Protein 10 (IP10), CXCL10 (gene 3627)
The test is described as follows: BSK_KF3CT_IP10: BioMAP Diversity Plus: KF3CT Assay for Interferon-gamma inducible Protein 10 (IP10) Biomarker Activity (AID 2283068). The note with it: primary human keratinocytes with fibroblasts; actives raise or lower the signal. An outline of the steps:
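KF3CT co-culture (keratinocytes + foreskin fibroblasts), 24 h compound, IP-10 by ELISA; bidirectional fit vs DMSO baseline.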

A short description of test [7]: BSK_KF3CT_SRB: Viability Assessment in the BioMAP Diversity Plus: KF3CT Assay (AID 2283069).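 Note: read 24 h after compound addition.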 The note with it: primary human keratinocytes with fibroblasts. The method in brief:
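Cytotoxicity was gauged by SRB staining (0.1% SRB, 10% TCA fixation, 560 nm) of parallel cultures at 24 h. The cells were primary human skin keratinocytes co-cultured with fibroblasts, and activity was fitted in both directions against DMSO.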

Read-out in test [8]: Interleukin-1 alpha (IL1a), IL1A (gene 3552)
The test is described as follows: BSK_KF3CT_IL1a: BioMAP Diversity Plus: KF3CT Assay for Interleukin-1 alpha (IL1a) Biomarker Activity (AID 2283070). The note with it: primary human keratinocytes with fibroblasts; actives raise or lower the signal. An outline of the steps: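 IL-1a was detected by ELISA 24 h after chemical treatment of a co-culture of human skin keratinocytes and foreskin fibroblasts. Gain or loss of signal was fitted against the DMSO baseline.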

Read-out in test [9]: TIMP metallopeptidase inhibitor 2 (TIMP2), TIMP2 (gene 7077)
The test is described as follows: BSK_KF3CT_TIMP2: BioMAP Diversity Plus: KF3CT Assay for TIMP metallopeptidase inhibitor 2 (TIMP2) Biomarker Activity (AID 2283071). The note with it: primary human keratinocytes with fibroblasts; actives raise or lower the signal. An outline of the steps:
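TIMP-2 measured by ELISA at 24 h in human keratinocyte/fibroblast primary co-cultures exposed to chemicals. Both increases and decreases were fitted against DMSO. Parallel cultures were stained with SRB for total protein as an overt-cytotoxicity check.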

Read-out in test [10]: Transforming growth factor beta 1 (TGFb1), TGFB1 (gene 7040)
The test is described as follows: BSK_KF3CT_TGFb1: BioMAP Diversity Plus: KF3CT Assay for Transforming growth factor beta 1 (TGFb1) Biomarker Activity (AID 2283072). The note with it: primary human keratinocytes with fibroblasts; actives raise or lower the signal. The method in brief:
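ELISA quantifies TGF-b1 at 24 h post-dose in a primary human skin co-culture of keratinocytes and fibroblasts, with gain or loss judged against DMSO. Parallel SRB total-protein staining flags overt cytotoxicity.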

Read-out in test [11]: C-C motif chemokine 2 (Homo sapiens) (UniProt P13500)
Description: BSK_KF3CT_MCP1: BioMAP Diversity Plus: KF3CT Assay for Monocyte Chemoattractant Protein 1 (MCP1/CCL2) Biomarker Activity (AID 2283073). The note with it: primary human keratinocytes with fibroblasts; actives raise or lower the signal. The method in brief: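 Human keratinocyte plus foreskin fibroblast primary co-culture exposed to chemical for 24 h. MCP-1 levels measured by ELISA. Bidirectional curve fitting relative to DMSO negative control as baseline.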

Read-out in test [12]: Matrix Metallopeptidase 9 (MMP9), MMP9 (gene 4318)
Description: BSK_KF3CT_MMP9: BioMAP Diversity Plus: KF3CT Assay for Matrix Metallopeptidase 9 (MMP9) Biomarker Activity (AID 2283074).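 For AC50: MMP9 protein level quantified by ELISA in the co-culture.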 The note with it: primary human keratinocytes with fibroblasts; actives raise or lower the signal. An outline of the steps: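 MMP-9 quantified by ELISA after 24 h chemical treatment of primary human skin keratinocyte/fibroblast co-cultures; gain or loss fitted against DMSO, with parallel SRB staining (0.1% SRB, 560 nm) for overt cytotoxicity.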

Read-out in test [13]: urokinase plasminogen activator (uPA), PLAU (gene 5328)
Description: BSK_KF3CT_uPA: BioMAP Diversity Plus: KF3CT Assay for urokinase plasminogen activator (uPA) Biomarker Activity (AID 2283075). The note with it: primary human keratinocytes with fibroblasts; actives raise or lower the signal. The method in brief:
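ELISA read-out of uPA 24 h after dosing human skin keratinocytes co-cultured with foreskin fibroblasts. Signal change fitted both ways relative to DMSO; sulforhodamine B on parallel cultures marks overt cytotoxicity.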

Read-out in another test: CD40, CD40 (gene 958)
The test is described as follows: BSK_LPS_CD40: BioMAP Diversity Plus: LPS Assay for CD40 Biomarker Activity (AID 2283076). The note with it: primary human HUVEC with PBMC; actives raise or lower the signal. An outline of the steps: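 Primary human umbilical vein endothelial cells co-cultured with peripheral blood mononuclear cells, LPS-stimulated, were dosed with chemical and read 24 h later. CD40 levels were measured by ELISA and fitted bidirectionally against DMSO as negative control and baseline.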

Read-out in test [14]: E-selectin (Homo sapiens) (UniProt P16581)
Description: BSK_LPS_Eselectin: BioMAP Diversity Plus: LPS Assay for Eselectin Biomarker Activity (AID 2283077). The note with it: primary human HUVEC with PBMC; actives raise or lower the signal. An outline of the steps:
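Human umbilical vein endothelial cells co-cultured with peripheral blood mononuclear cells under LPS stimulation; E-selectin measured by ELISA 24 h after chemical dosing. Activity fitted bidirectionally against DMSO as negative control and baseline.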

Read-out in test [15]: Interleukin-8 (IL8), CXCL8 (gene 3576)
The test is described as follows: BSK_LPS_IL8: BioMAP Diversity Plus: LPS Assay for Interleukin-8 (IL8) Biomarker Activity (AID 2283078). The note with it: primary human HUVEC with PBMC; actives raise or lower the signal. An outline of the steps: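 Human umbilical vein endothelial cells co-cultured with PBMC were stimulated with LPS; IL-8 levels were measured by ELISA 24 h after chemical dosing. Activity was fitted bidirectionally against DMSO as negative control and baseline.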

Test [16] is described as follows: BSK_LPS_SRB: Viability Assessment in the BioMAP Diversity Plus: LPS Assay (AID 2283079).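 Note: total protein by sulforhodamine B absorbance as a cytotoxicity measure; measured one day after compound addition; fitted in both directions against DMSO so loss or gain of signal counts.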 The note with it: primary human HUVEC with PBMC. The method in brief:
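Human umbilical vein endothelial cells co-cultured with PBMC (LPS system) were dosed for 24 h. Total protein was stained with 0.1% sulforhodamine B after 10% TCA fixation, read at 560 nm, and fitted bidirectionally against DMSO baseline.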

Read-out in test [17]: Interleukin-1 alpha (IL1a), IL1A (gene 3552)
The test is described as follows: BSK_LPS_IL1a: BioMAP Diversity Plus: LPS Assay for Interleukin-1 alpha (IL1a) Biomarker Activity (AID 2283080). The note with it: primary human HUVEC with PBMC; actives raise or lower the signal. An outline of the steps:
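Human umbilical vein endothelial cells co-cultured with peripheral blood mononuclear cells were LPS-stimulated and exposed to test chemicals for 24 h. IL-1 alpha was quantified by ELISA, with bidirectional curve fitting against DMSO as the negative control and baseline.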

Read-out in test [18]: Monocyte Chemoattractant Protein-1 (MCP1), CCL2 (gene 6347)
Description: BSK_LPS_MCP1: BioMAP Diversity Plus: LPS Assay for Monocyte Chemoattractant Protein-1 (MCP1) Biomarker Activity (AID 2283081). The note with it: primary human HUVEC with PBMC; actives raise or lower the signal. An outline of the steps: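 HUVEC plus PBMC co-culture (human primary cells, LPS system) exposed to test chemical for 24 h; MCP-1 measured by ELISA. Bidirectional curve fitting against DMSO baseline; parallel SRB total-protein staining flags overt cytotoxicity.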

The nature of test [19]: BSK_LPS_PGE2: BioMAP Diversity Plus: LPS Assay for Prostaglandin E2 (PGE2) Biomarker Activity (AID 2283082). The note with it: primary human HUVEC with PBMC; actives raise or lower the signal. The method in brief:
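PGE2 release measured by ELISA in an LPS-activated co-culture of human umbilical vein endothelial cells and peripheral blood mononuclear cells, read at 24 h post-dosing. DMSO served as baseline for bidirectional curve fitting.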

Chain of E-selectin (Homo sapiens) (P16581 whole entry, looked up): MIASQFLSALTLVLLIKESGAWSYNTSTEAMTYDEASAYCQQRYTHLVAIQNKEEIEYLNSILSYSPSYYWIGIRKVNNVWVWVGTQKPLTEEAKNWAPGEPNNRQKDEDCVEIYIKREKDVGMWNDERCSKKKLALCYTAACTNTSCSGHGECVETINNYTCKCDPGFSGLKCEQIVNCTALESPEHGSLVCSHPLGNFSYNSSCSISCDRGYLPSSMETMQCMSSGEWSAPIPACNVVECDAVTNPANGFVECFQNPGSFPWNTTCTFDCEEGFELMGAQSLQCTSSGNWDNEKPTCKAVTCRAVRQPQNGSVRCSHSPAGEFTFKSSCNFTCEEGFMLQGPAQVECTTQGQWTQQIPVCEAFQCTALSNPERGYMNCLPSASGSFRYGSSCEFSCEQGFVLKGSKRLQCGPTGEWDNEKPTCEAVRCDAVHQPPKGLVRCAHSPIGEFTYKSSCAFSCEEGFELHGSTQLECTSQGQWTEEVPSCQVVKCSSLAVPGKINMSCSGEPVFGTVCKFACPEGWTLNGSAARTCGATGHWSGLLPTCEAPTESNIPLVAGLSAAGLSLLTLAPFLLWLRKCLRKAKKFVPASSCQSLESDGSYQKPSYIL

On to `c1ccc(C(O[C@@H]2CCCN(CCc3ccc4c(c3)OCO4)C2)c2ccccc2)cc1`, for which the result in test [1], in test [2], in [5], in test [6], in [7] and in [8] was inactive. Besides, the outcome in test [10], in test [11], in [13], in test [14], in [18] and in [19] was inactive. Also, the AC50 in test [3] was 8.8 µM (active); in [4], 20 µM (active); in [9] it was 3.97 µM (active); in test [12], 32.2 µM (active); with CD40, CD40 (gene 958) it was 29.1 µM (active); in test [15], 20 µM (active). In addition, the AC50 was 26.3 µM (active) in test [16] and 12.5 µM (active) in test [17].

In the case of `C=CN1CCCC1=O`, the outcome in test [1], in test [2], in [3], in test [4], in test [5] and in test [6] was inactive. Further, the result in [7], in [8], in [9], in [10], in test [11] and in test [12] was inactive. Moreover, the outcome is “inactive” in [13]; “inactive” with CD40, CD40 (gene 958); “inactive” in test [14]; “inactive” in test [15]; “inactive” in [16]; “inactive” in test [17]. For the same compound, the result in [18] and in test [19] was inactive.

As to `COc1cc(C(C)C)c2c(c1)S(=O)(=O)N(COc1cc(=O)n3cccc(OCCN4CCCCC4)c3n1)C2=O`, the AC50 was 5.41 µM (active) in test [1]; 1.3 µM (active) in [2]; 2.72 µM (active) in [3]; 6.38 µM (active) in [4]; 7.22 µM (active) in test [6]; 5 µM (active) in [8]. Further, the AC50 in test [11] was 2.78 µM (active); in test [12] it was 7.75 µM (active); with CD40, CD40 (gene 958), 6.39 µM (active); in test [14], 8.03 µM (active). For the same compound, the result in [5], in [7], in test [9], in [10], in [13] and in [15] was inactive. The result in [16], in [17], in [18] and in test [19] was inactive.

As to `C[C@@H](Oc1ccc(CNC(=O)c2cccnc2Oc2ccc3c(c2)OCO3)c(F)c1)C(=O)O`, the outcome in [1], in test [2], in test [3], in test [4], in [5] and in test [6] was inactive. Besides, the result in test [7], in test [8], in [9], in [10], in test [11] and in test [12] was inactive. Also, the outcome in [13] was “inactive”; in the test with CD40, CD40 (gene 958), “inactive”; in test [14], “inactive”; in test [15], “inactive”; in test [16], “inactive”; in [17], “inactive”. Besides, the outcome in [18] and in [19] was inactive.

Take `OCCC(F)(F)C(F)(F)C(F)(F)C(F)(F)F`: the result in test [1], in test [2], in test [3], in test [4], in [5] and in [6] was inactive. Further, the result in test [7], in [8], in test [9], in [11], in [12] and in test [13] was inactive. The outcome with CD40, CD40 (gene 958) was “inactive”; in test [14] it was “inactive”; in [15], “inactive”; in test [16], “inactive”; in test [17], “inactive”; in [18], “inactive”. The outcome in test [19] was inactive. Besides, the AC50 in [8] is 8.32 µM (active).

For orientation: AC50 means the concentration at which the activity in the assay is half-maximal.
